# Laboratory results taken from PubChem BioAssay (NCATS).
# Records with an inconclusive call do not appear. Entries that show only a call come without a potency. Unmarked numbers belong to inactive results. Activity calls are given as the source filed them. Calls come from the whole dose curve; as a rule, active = well fitted curve in the direction sought with a large enough effect; inconclusive = small, poorly fitted or top-dose-only effect, or another doubt; inactive = no such curve, though single readings can be large; an effect the other way counts as inactive or inconclusive.
# Columns and labels:
# [1] = target: Retinaldehyde dehydrogenase 3 (Homo sapiens) (UniProt P47895); test: qHTS for Inhibitors of the Aldehyde Dehydrogenase Family (ALDH1A3) Primary screen (AID 2061315)
# [2] = target: Retinaldehyde dehydrogenase 3 (Homo sapiens) (UniProt P47895); test: qHTS for Inhibitors of the Aldehyde Dehydrogenase Family (ALDH1A3) Validation screen (AID 2061312); note: nearly all actives have a fitted effect of over 45% in size
# [3] = target: Aldehyde dehydrogenase, mitochondrial (Homo sapiens) (UniProt P05091); test: qHTS for Inhibitors of the Aldehyde Dehydrogenase Family (ALDH2) Primary screen (AID 2061308); note: nearly all actives have a fitted effect of over 55% in size
# [4] = BET inhibitor-based combinations targeting novel dependencies in MECOM-rearranged (r) AML: HNT-34 cell line (AID 2202234); note: nearly all actives have a fitted effect of over 35% in size; note: potency is the fitted concentration of half-maximal effect
# In short: (§1)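 First, 500 cells per well were seeded; next, drugs were pinned as 11-point doses; then plates sat 48 hr in the incubator; finally CellTiter-Glo was added and luminescence read, with AUC and Z-AUC computed.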
# [5] = BET inhibitor-based combinations targeting novel dependencies in MECOM-rearranged (r) AML: UCSD-AML1 cell line (AID 2202235); note: nearly all actives have a fitted effect of over 40% in size; note: potency is the fitted concentration of half-maximal effect
# In short: as §1
# [6] = BET inhibitor-based combinations targeting novel dependencies in MECOM-rearranged (r) AML: AML-194 cell line (AID 2202237; note: nearly all actives have a fitted effect of over 40% in size; note: potency is the fitted concentration of half-maximal effect)
# In short: (§2)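 Each compound was tested at eleven concentrations on cells seeded at 500/well. After two days' incubation, ATP-based luminescence reported viability; responses relative to DMSO and blank wells yielded AUC and cell-line-centred Z-AUC.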
# [7] = BET inhibitor-based combinations targeting novel dependencies in MECOM-rearranged (r) AML: SET-2 cell line (AID 2202231); settings: SET-2 AML cells viability, CellTiter-Glo luminescence, 48 h; viability: active compounds read low, concentration not given here; note: nearly all actives have a fitted effect of over 35% in size; note: potency is the fitted concentration of half-maximal effect
# In short: as §2
# [8] = BET inhibitor-based combinations targeting novel dependencies in MECOM-rearranged (r) AML: OCI-AML3 cell line (AID 2202232); settings: Potency: OCI-AML3 viability; note: nearly all actives have a fitted effect of over 35% in size; note: potency is the fitted concentration of half-maximal effect
# In short: as §2
# [9] = BET inhibitor-based combinations targeting novel dependencies in MECOM-rearranged (r) AML: MV-4-11 cell line (AID 2202233); note: nearly all actives have a fitted effect of over 45% in size; note: potency is the fitted concentration of half-maximal effect
# In short: as §1
# [10] = BET inhibitor-based combinations targeting novel dependencies in MECOM-rearranged (r) AML: AML-191 cell line (AID 2202236; note: nearly all actives have a fitted effect of over 35% in size; note: potency is the fitted concentration of half-maximal effect)
# In short: as §2
structure (smiles),measurement,setting,value
CC(=O)Oc1cc2c(s1)CCN([C@H](C(=O)C1CC1)c1ccccc1F)C2,Potency,[1],inactive
O=c1cc(-c2ccccc2F)[nH]c2cc3c(cc12)OCO3,Potency,[2],inactive
Cn1cnc2c(F)c(Nc3ccc(Br)cc3F)c(C(=O)NOCCO)cc21,Potency,[3],inactive
same,Potency,[1],inactive
same,Potency,[4],23.5 nM (active)
O=C(NCC(=O)N1CCCC1)Nc1ccc2cnccc2c1,Potency,[3],inactive
same,Potency,[1],inactive
same,Potency,[4],inactive
same,Potency,[5],inactive
same,Potency,[6],inactive
CCCOc1ccc(C(=O)OCCN(CC)CC)cc1N,viability,[7],101%
same,Potency,[8],inactive
same,Potency,[9],inactive
same,Potency,[4],inactive
same,Potency,[5],inactive
same,Potency,[10],inactive
same,Potency,[6],inactive
COc1ncnc(NS(=O)(=O)c2ccc(N)cc2)c1OC,viability,[7],116%
same,Potency,[8],inactive
same,Potency,[9],inactive
same,Potency,[4],inactive
same,Potency,[5],inactive
same,Potency,[10],inactive
same,Potency,[6],inactive
CN1C(=O)c2sccc2N(C)c2nc(Nc3ccc(S(N)(=O)=O)cc3)ncc21,Potency,[8],1660 nM (active)
same,Potency,[9],1050 nM (active)
same,Potency,[4],934 nM (active)
same,Potency,[5],2350 nM (active)
same,Potency,[10],3720 nM (active)
same,Potency,[6],2350 nM (active)
CN(C)CCN1C(=O)c2cccc3cc(N)cc(c23)C1=O,Potency,[7],14800 nM (active)
same,Potency,[4],10500 nM (active)
same,Potency,[6],16600 nM (active)
Cn1c(=O)c(F)c(Nc2ccc(I)cc2F)c2c(=O)n(C[C@@H](O)CO)cnc21,Potency,[7],16600 nM (active)
same,Potency,[8],5.9 nM (active)
same,Potency,[4],83.3 nM (active)
same,Potency,[5],1320 nM (active)
Cc1ccc(NC(=O)c2cccc(N(C)C)c2)cc1NC(=O)c1ccc(O)cc1,viability,[7],90.3%
same,Potency,[5],inactive
same,Potency,[10],inactive
NS(=O)(=O)c1ccc(Nc2nc(OCC3CCCCC3)c3[nH]cnc3n2)cc1,Potency,[3],inactive
same,Potency,[1],inactive
same,Potency,[9],3320 nM (active)
same,Potency,[5],10500 nM (active)
